Assay [1] in a line: ATG_TAL_CIS: Attagene CIS-FACTORIAL HepG2 Assay for human TAL Basal Promoter (AID 2282966).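 Note: background control endpoint measuring basal TAL promoter reporter mRNA not a specific factor.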 The note with it: HepG2 Attagene cis-factorial TAL promoter reporter; actives raise or lower the signal. The gist of the method:
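HepG2 cells were transiently transfected with promoter-driven multiplexed reporter units and dosed for 24 h. Reporter mRNA was measured by RT-PCR with capillary electrophoresis fluorescence; bidirectional fits used DMSO as baseline, serving as a background control.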

Assay [2] is described as follows: ATG_TGFb_CIS: Attagene CIS-FACTORIAL HepG2 Assay for human Transforming Growth Factor (TGF) (AID 2282967). The note with it: HepG2 Attagene CIS TGFb reporter, mRNA transcription; actives raise or lower the signal. In a few lines: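 Transcript-level reporter readout: HepG2 transfectants, 24 h exposure, RNA to cDNA, reporter-specific PCR, fluorescent primer extension, capillary sizing against ROX standards. Gain- or loss-of-signal relative to DMSO.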

Assay [3] can be described thus: ATG_VDRE_CIS: Attagene CIS-FACTORIAL HepG2 Assay for human Vitamin D Receptor Element (VDRE) (AID 2282968). The conditions noted are these: HepG2 VDRE cis-reporter transcription, actives raise or lower the signal. The gist of the method: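 Cell-based multiplexed reporter format in human liver HepG2 cells, 24 h post-dose. Fluorescence from capillary electrophoresis of reporter cDNA gives the signal, with DMSO as negative control and baseline.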

The target of assay [4] is Nuclear receptor subfamily 1 group I member 3 (Homo sapiens) (UniProt Q14994). The experiment in a line: ATG_CAR_TRANS: Attagene TRANS-FACTORIAL HepG2 Assay for human Constitutive Androstane Receptor (CAR) (AID 2282969; active = hit-call score of the fitted dose curve at least 0.9, where 1 is the maximum;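 note: activators raise reporter mRNA above DMSO so AC50 marks induction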). The note with it: HepG2 Attagene TRANS-FACTORIAL CAR reporter. The gist of the method:
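HepG2 cells transiently transfected with GAL4-UAS reporter units; TRANS format reads activity of exogenous chimeric NR-Gal4 protein. After 24 h dosing, reporter mRNA quantified by RT-PCR, 6-FAM labelling and capillary electrophoresis; gain of signal fitted against DMSO.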

The target in assay [5] is X-box-binding protein 1 (Homo sapiens) (UniProt P17861). Description: ATG_Xbp1_CIS: Attagene CIS-FACTORIAL HepG2 Assay for human X-box Binding Protein 1 (XBP1) (AID 2282972). The note with it: HepG2 XBP1 cis-element reporter, Attagene multiplex; actives raise or lower the signal. In a few lines: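 Fluorescence-labelled cDNA fragments from reporter transcripts, separated by capillary electrophoresis, give the signal. Source: HepG2 cells transfected with promoter-driven reporter units, harvested 24 h post-dose. DMSO served as reference for bidirectional curve fitting.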

Assay [6] has as its target Oxysterols receptor LXR-alpha (Homo sapiens) (UniProt Q13133). Description: ATG_LXRa_TRANS: Attagene TRANS-FACTORIAL HepG2 Assay for human Liver X Receptor alpha (LXRa) (AID 2282980; active = hit-call score of the fitted dose curve at least 0.9, where 1 is the maximum). The note with it: HepG2 Attagene TRANS reporter, LXRa transactivation. In a few lines: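 HepG2 cells were transiently transfected with multiplexed reporter units driven by chimeric LXRa–GAL4 fusion proteins, then dosed for 24 h. Reporter mRNA was quantified by RT-PCR, fluorescent labelling and capillary electrophoresis; gain of signal fitted against DMSO baseline.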

Assay [7] has as its target Oxysterols receptor LXR-beta (Homo sapiens) (UniProt P55055). The experiment in a line: ATG_LXRb_TRANS: Attagene TRANS-FACTORIAL HepG2 Assay for human Liver X Receptor beta (LXRb) (AID 2282981; active = hit-call score of the fitted dose curve at least 0.9, where 1 is the maximum). The conditions noted are these: HepG2 Attagene TRANS GAL4-LXRb reporter, mRNA. The gist of the method:
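Gain-of-signal mRNA reporter endpoint, DMSO as negative control. Transiently transfected HepG2 cells carrying the NR-Gal4 chimera and GAL4-UAS reporter units were treated 24 h; transcripts quantified by RT-PCR and capillary electrophoresis fluorescence.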

Assay [8] is described as follows: ATG_M_06_TRANS: Attagene TRANS-FACTORIAL HepG2 Assay for M06 Transcription Factor (Internal Marker) (AID 2282983; active = hit-call score of the fitted dose curve at least 0.9, where 1 is the maximum). The conditions noted are these: HepG2 Attagene TRANS M06 internal marker reporter. The gist of the method:
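HepG2 cells transiently transfected with multiplexed GAL4-UAS reporter transcription units; after 24 h compound exposure, reporter mRNA measured by RT-PCR, FAM-labelled primer extension, HpaI digestion and capillary electrophoresis. Gain-of-signal fitted versus DMSO baseline; background control readout.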

Assay [9] concerns the target Transcriptional activator Myb (Homo sapiens) (UniProt P10242). Description: ATG_Myb_CIS: Attagene CIS-FACTORIAL HepG2 Assay for human Myeloblastosis (Myb) Proto-Oncogene Transcription Factor (AID 2282986). The conditions noted are these: HepG2 Attagene CIS-FACTORIAL Myb reporter transcription; actives raise or lower the signal. In a few lines: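 HepG2, transient MRTU transfection (cis-element promoters, endogenous TF activity), 24 h compound exposure. Readout: reporter mRNA via RT-PCR, 6-FAM labeling, HpaI digest, capillary electrophoresis. Gain/loss fit vs DMSO.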

In assay [10] the target is Nuclear respiratory factor 1 (Homo sapiens) (UniProt Q16656). Description: ATG_NRF1_CIS: Attagene CIS-FACTORIAL HepG2 Assay for human Nuclear Respiratory Factor 1 (NRF1) Orphan Gene (AID 2282987). The note with it: HepG2 NRF1 cis-element reporter, Attagene multiplex; actives raise or lower the signal. In a few lines: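 Endogenous NRF1-driven reporter transcription measured in transiently transfected human HepG2 liver cells. Readout: reporter mRNA by RT-PCR and capillary electrophoresis with fluorescence detection, 24 h post-dosing. Gain or loss of signal fitted relative to DMSO baseline.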

Assay [11] can be described thus: ATG_NFI_CIS: Attagene CIS-FACTORIAL HepG2 Assay for human Nuclear Factor I (NFI) (AID 2282989). The conditions noted are these: HepG2 cis-regulatory reporter, NFI response element transcription; actives raise or lower the signal. In a few lines: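 After transient transfection of HepG2 with cis-promoter reporter constructs and 24 h dosing, RNA is reverse-transcribed, amplified, 6-FAM end-labelled and HpaI-digested before capillary analysis. Bidirectional curve fitting against DMSO.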

The target in assay [12] is Myc proto-oncogene protein (Homo sapiens) (UniProt P01106). Description: ATG_Myc_CIS: Attagene CIS-FACTORIAL HepG2 Assay for human Myelocytomatosis (Myc) Proto-Oncogene Transcription Factor (AID 2282990). The note with it: HepG2, Attagene cis-reporter transcription factor activity; actives raise or lower the signal. In a few lines:
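Fluorescence intensity of reporter-specific cDNA fragments, separated by capillary electrophoresis, gives the signal. Transfected HepG2 cells carrying cis-promoter reporter constructs are incubated with compound for 24 h; DMSO serves as baseline.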

Assay [13] in a line: ATG_GAL4_TRANS: Attagene TRANS-FACTORIAL HepG2 Assay for GAL4 (Internal Marker) (AID 2282976; active = hit-call score of the fitted dose curve at least 0.9, where 1 is the maximum). The note with it: HepG2 Attagene TRANS GAL4 internal marker reporter. In a few lines: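 HepG2 cells transiently transfected with multiplexed GAL4-UAS reporter constructs were dosed for 24 h. Reporter mRNA was measured by RT-PCR, 6-FAM primer extension, HpaI digestion and capillary electrophoresis, and gain of signal was fitted relative to DMSO.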

Assay [14] addresses Glucocorticoid receptor (Homo sapiens) (UniProt P04150). Description: ATG_GR_TRANS: Attagene TRANS-FACTORIAL HepG2 Assay for human Glucocorticoid Receptor (GR) (AID 2282978; active = hit-call score of the fitted dose curve at least 0.9, where 1 is the maximum;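 note: activators score as hits since higher reporter transcript over DMSO is fitted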). The conditions noted are these: HepG2 Attagene TRANS GR reporter, mRNA transcription. In a few lines: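 Transient MRTU transfection of HepG2 (GAL4-UAS reporters, exogenous NR-GAL4 chimeras), 24 h dosing. Readout: reporter transcript via RT-PCR + capillary electrophoresis fluorescence. Positive direction vs DMSO baseline.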

Assay [15] can be described thus: ATG_M_32_TRANS: Attagene TRANS-FACTORIAL HepG2 Assay for M32 Transcription Factor (Internal Marker) (AID 2282984; active = hit-call score of the fitted dose curve at least 0.9, where 1 is the maximum). The note with it: HepG2 Attagene TRANS M32 internal marker reporter. In a few lines: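 Capillary electrophoresis of 6-FAM-labelled reporter fragments gives the signal; data fitted for gain over DMSO negative control. Source: HepG2 cells bearing transient multiple reporter transcription units, 24 h exposure.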

The target in assay [16] is Steroid hormone receptor ERR1 (Homo sapiens) (UniProt P11474). The experiment in a line: ATG_ERRa_TRANS: Attagene TRANS-FACTORIAL HepG2 Assay for human Estrogen-Related Receptor alpha (ERRa) (AID 2282971; active = hit-call score of the fitted dose curve at least 0.9, where 1 is the maximum). The note with it: HepG2 Attagene TRANS reporter, ERRa transactivation. In a few lines: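 HepG2 cells transiently transfected with multiplexed GAL4-UAS reporter units reading chimeric ERRa-Gal4 activity; 24 h compound exposure. Reporter mRNA measured by RT-PCR, 6-FAM labelling, HpaI digest and capillary electrophoresis; gain of signal fitted versus DMSO baseline.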

Assay [17] in a line: ATG_M_19_TRANS: Attagene TRANS-FACTORIAL HepG2 Assay for M19 Transcription Factor (Internal Marker) (AID 2282974; active = hit-call score of the fitted dose curve at least 0.9, where 1 is the maximum). The conditions noted are these: HepG2 Attagene TRANS-FACTORIAL M19 internal marker reporter. In a few lines: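 24 h chemical exposure of transiently transfected HepG2 (MRTU library). RNA → oligo(dT) RT → PCR → 6-FAM labelling → HpaI cut → CE fluorescence. Positive-direction fit vs DMSO baseline; background internal-marker readout.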

Assay [18] concerns the target Estrogen-related receptor gamma (Homo sapiens) (UniProt P62508). Description: ATG_ERRg_TRANS: Attagene TRANS-FACTORIAL HepG2 Assay for human Estrogen-Related Receptor gamma (ERRg) (AID 2282977; active = hit-call score of the fitted dose curve at least 0.9, where 1 is the maximum;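 note: hits increase reporter signal over DMSO so potencies reflect activators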). The conditions noted are these: HepG2 Attagene TRANS reporter, ERRg transactivation. In a few lines: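 Transient HepG2 transfectants, 24 h compound exposure, GAL4-UAS reporter mRNA by RT-PCR/6-FAM labelling/capillary electrophoresis; positive direction vs DMSO.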

Inconclusive results are not listed. Activity calls are given as the source filed them. Rule for the calls, unless noted: active = hit-call score of the fitted dose curve at least 0.9, where 1 is the maximum; inactive = score below 0.9.

A word on the AC50: it is the concentration at which the activity in the assay is half-maximal.

Chain of Transcriptional activator Myb (Homo sapiens) (P10242 whole entry, looked up): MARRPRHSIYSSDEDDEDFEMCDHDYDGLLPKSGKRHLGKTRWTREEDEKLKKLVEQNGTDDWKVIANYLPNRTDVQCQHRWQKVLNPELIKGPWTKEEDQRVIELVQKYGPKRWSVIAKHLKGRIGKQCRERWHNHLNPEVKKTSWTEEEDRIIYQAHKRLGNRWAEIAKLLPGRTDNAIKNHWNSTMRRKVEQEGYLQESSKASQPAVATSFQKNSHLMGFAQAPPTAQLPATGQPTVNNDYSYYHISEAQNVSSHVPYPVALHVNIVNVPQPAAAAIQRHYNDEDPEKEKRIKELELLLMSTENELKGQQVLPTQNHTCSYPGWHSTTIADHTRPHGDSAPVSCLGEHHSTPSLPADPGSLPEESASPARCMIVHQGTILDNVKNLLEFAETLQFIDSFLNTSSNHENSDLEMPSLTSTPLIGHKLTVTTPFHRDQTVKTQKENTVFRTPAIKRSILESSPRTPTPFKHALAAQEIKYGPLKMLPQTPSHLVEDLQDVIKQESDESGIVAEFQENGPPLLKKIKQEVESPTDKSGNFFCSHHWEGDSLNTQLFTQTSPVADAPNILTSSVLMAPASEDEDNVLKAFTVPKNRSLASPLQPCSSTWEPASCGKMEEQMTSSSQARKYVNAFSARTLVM
Chain of Nuclear respiratory factor 1 (Homo sapiens) (Q16656 whole entry, looked up): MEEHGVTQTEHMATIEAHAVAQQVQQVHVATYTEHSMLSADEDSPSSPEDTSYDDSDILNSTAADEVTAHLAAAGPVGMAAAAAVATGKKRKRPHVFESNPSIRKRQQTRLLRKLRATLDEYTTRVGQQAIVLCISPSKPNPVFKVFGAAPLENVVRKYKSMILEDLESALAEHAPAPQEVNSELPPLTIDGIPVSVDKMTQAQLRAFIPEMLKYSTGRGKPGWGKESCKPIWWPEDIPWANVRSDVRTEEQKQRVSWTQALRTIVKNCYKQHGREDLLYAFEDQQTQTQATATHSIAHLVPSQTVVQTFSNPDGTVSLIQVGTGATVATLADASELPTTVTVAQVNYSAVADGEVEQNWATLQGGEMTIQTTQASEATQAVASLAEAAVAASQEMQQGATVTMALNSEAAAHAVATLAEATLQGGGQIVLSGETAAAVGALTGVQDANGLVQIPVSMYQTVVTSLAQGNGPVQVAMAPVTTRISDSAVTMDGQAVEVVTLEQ
Chain of X-box-binding protein 1 (Homo sapiens) (P17861 whole entry, looked up, the tested form may be a part): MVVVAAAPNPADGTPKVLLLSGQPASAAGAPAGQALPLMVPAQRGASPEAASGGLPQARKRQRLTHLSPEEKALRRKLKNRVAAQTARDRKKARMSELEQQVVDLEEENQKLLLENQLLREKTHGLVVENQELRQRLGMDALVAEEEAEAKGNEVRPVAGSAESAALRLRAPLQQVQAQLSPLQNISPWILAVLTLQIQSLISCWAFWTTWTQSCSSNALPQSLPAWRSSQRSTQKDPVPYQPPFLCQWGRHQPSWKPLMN
Chain of Oxysterols receptor LXR-beta (Homo sapiens) (P55055 whole entry, looked up, the tested form may be a part): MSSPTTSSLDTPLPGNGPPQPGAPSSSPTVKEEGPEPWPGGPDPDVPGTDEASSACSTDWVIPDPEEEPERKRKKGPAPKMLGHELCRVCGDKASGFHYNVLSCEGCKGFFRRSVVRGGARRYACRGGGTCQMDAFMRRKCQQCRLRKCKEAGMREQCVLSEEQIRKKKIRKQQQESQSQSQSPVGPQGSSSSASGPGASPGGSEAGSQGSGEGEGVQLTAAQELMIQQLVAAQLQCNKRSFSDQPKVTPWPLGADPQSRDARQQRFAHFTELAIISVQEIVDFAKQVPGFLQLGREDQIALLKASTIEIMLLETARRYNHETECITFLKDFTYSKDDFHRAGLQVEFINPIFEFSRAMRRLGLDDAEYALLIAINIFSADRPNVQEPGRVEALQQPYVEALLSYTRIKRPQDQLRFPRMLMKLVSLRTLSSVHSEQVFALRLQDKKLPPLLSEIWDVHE
Chain of Myc proto-oncogene protein (Homo sapiens) (P01106 whole entry, looked up, the tested form may be a part): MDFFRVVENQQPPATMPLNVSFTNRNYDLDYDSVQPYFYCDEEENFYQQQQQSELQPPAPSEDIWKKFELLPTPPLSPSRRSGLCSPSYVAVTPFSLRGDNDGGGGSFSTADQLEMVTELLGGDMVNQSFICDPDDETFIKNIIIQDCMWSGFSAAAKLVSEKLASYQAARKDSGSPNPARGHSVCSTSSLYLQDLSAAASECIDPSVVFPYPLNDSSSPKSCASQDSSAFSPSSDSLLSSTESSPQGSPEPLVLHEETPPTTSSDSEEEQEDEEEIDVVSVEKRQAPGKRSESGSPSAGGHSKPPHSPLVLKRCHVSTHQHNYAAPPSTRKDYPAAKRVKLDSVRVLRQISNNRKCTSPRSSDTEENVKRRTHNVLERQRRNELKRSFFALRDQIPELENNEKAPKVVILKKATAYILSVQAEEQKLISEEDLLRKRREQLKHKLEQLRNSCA
Chain of Nuclear receptor subfamily 1 group I member 3 (Homo sapiens) (Q14994 whole entry, looked up, the tested form may be a part): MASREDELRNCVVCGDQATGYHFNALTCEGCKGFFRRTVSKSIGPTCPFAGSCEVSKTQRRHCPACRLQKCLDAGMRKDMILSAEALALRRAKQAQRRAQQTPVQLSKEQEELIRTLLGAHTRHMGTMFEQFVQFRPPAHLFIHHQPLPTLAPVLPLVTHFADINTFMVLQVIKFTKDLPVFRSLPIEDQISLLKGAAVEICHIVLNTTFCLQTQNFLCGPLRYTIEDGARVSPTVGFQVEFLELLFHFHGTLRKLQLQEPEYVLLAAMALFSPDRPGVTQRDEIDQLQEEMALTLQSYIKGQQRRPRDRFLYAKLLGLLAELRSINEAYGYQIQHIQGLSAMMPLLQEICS
Chain of Oxysterols receptor LXR-alpha (Homo sapiens) (Q13133 whole entry, looked up, the tested form may be a part): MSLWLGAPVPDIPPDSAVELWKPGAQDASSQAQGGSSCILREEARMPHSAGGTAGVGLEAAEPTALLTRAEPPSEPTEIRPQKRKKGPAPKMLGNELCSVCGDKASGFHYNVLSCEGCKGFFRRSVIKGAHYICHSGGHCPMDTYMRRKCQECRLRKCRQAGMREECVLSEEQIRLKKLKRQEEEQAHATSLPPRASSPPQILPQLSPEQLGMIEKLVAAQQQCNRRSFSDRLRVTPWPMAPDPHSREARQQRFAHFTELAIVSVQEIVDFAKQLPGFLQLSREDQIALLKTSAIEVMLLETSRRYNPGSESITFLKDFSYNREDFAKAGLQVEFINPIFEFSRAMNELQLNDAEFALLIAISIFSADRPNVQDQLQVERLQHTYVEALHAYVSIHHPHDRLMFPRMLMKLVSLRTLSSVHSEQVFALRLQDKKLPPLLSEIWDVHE
Chain of Glucocorticoid receptor (Homo sapiens) (P04150 whole entry, looked up, the tested form may be a part): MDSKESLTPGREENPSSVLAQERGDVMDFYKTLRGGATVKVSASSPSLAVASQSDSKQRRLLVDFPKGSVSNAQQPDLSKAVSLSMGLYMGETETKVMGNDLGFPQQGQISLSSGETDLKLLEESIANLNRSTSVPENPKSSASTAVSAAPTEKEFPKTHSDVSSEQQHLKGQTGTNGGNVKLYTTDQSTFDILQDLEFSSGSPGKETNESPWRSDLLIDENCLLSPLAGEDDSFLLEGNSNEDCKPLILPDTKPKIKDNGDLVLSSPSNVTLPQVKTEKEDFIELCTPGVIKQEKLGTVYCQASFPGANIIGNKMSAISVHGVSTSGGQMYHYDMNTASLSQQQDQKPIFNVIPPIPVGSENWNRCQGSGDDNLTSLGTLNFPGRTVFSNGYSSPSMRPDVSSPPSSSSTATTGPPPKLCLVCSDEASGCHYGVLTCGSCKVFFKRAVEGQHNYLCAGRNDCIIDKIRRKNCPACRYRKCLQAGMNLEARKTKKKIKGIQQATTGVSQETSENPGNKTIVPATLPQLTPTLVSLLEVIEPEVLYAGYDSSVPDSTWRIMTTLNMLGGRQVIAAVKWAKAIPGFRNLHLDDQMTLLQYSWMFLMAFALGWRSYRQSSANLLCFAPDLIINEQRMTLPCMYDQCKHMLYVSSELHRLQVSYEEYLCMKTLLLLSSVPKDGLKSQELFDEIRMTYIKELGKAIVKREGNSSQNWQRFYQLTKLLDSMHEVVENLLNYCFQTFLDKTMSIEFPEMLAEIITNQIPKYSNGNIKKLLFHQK
Chain of Steroid hormone receptor ERR1 (Homo sapiens) (P11474 whole entry, looked up, the tested form may be a part): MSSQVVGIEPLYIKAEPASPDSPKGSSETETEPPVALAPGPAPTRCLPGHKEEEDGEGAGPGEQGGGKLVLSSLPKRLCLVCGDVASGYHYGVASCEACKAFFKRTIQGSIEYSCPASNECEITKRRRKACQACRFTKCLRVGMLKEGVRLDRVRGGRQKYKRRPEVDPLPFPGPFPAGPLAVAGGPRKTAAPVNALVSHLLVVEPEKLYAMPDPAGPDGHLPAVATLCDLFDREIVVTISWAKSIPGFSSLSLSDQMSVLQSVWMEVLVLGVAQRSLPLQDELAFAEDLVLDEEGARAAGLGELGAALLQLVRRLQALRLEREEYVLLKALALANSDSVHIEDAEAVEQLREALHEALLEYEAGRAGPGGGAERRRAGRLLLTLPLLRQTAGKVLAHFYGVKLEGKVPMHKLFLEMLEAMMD
Chain of Estrogen-related receptor gamma (Homo sapiens) (P62508 whole entry, looked up, the tested form may be a part): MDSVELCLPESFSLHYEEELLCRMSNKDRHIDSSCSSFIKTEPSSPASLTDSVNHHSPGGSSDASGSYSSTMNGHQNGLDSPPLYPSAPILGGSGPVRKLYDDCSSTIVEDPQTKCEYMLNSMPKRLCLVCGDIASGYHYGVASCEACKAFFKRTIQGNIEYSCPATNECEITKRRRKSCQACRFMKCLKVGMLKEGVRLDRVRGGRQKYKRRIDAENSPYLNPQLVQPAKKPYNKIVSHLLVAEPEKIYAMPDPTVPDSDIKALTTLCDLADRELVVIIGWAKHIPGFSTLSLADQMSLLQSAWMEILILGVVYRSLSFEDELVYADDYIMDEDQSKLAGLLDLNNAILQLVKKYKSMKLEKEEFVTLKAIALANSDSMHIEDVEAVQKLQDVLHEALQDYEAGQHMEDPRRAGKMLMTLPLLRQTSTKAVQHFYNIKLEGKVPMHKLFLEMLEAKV

As to `O=c1n(CC2CO2)c(=O)n(CC2CO2)c(=O)n1CC1CO1` (configuration not stated), the result in assay [1], in [2], in assay [4], in assay [6], in assay [7] and in [8] was inactive. Moreover, the molecule was classed as inactive in assay [9] and in [10]. Further, the AC50 in assay [3] was 100 µM (active); in assay [5], 74.9 µM (active); in assay [11], 47 µM (active); in assay [12] it was 58.4 µM (active).

For `CC(=O)c1ccc2c(c1)[C@H](NC(=O)c1ccc(F)cc1)[C@@H](O)C(C)(C)O2`, the result in assay [1], in assay [2], in assay [3], in assay [4], in assay [5] and in assay [13] was inactive. In addition, the molecule was classed as inactive in [14], in assay [7], in [15], in assay [9], in assay [10] and in [11]. Besides, in assay [12], the result was inactive.

As to `CCNc1ccccc1`, the molecule was called inactive in assay [1], in [2], in [3], in assay [4], in [5] and in assay [13]. Further, the outcome in assay [8], in assay [9], in [10] and in assay [11] was inactive.

As to `O=C(O)CC(O)C(=O)O` (configuration not stated), the molecule was called inactive in assay [1], in [2], in [3], in assay [4], in [5] and in [8]. Also, the molecule was called inactive in [9], in assay [10], in [11] and in [12].

As for `CNCc1ccc(NC(=O)c2c[nH]c3c2C(=O)CCC3)cc1`, the molecule was called inactive in assay [1], in assay [2], in [3], in assay [4], in assay [16] and in assay [5]. Further, the molecule was classed as inactive in [17], in assay [13], in assay [18], in assay [14], in assay [6] and in assay [7]. For the same molecule, the outcome in assay [8], in assay [15], in [10], in [11] and in assay [12] was inactive.

The values above are taken from PubChem BioAssay (EPA / NIEHS).
